Test results taken from the supplement of paper PMC10849652.
Targets with a hit are over-represented here; the source holds about 8,800 in all. About 0.5% of all pairs of compound and target were hits. Unmarked numbers belong to inactive results.

compound: C[C@H](C1=CC=C(C=C1)C(=O)NC2=C3C=CNC3=NC=C2)N; experiment: log2 fold change, soluble protein after heating vs DMSO (PISA); higher = thermal stabilisation; K562 lysate, 10 uM; active = over 0.2 and 3.5 SD of the protein, either way, in both replicates (recomputed)
Outline: (§1)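 To prepare the extract, K562 pellets were dounce-homogenised in PBS pH 7.4 with 1 mM MgCl2, giving crude material at 1 mg/mL protein. This was treated with 10 μM compound for 30 min, then heated in aliquots for 3 min over 48°C-58°C before pooling and addition of NP-40 to 0.5% at 4°C. Centrifugation at 21,000xg for 90 min left soluble protein in the supernatant, which TMTpro 16plex LC-MS/MS quantified with equalised channel sums. Results are log-two fold changes in thermal stability compared with solvent controls, from duplicates.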

Sequence of UniProt P11233 (P11233 whole entry, looked up): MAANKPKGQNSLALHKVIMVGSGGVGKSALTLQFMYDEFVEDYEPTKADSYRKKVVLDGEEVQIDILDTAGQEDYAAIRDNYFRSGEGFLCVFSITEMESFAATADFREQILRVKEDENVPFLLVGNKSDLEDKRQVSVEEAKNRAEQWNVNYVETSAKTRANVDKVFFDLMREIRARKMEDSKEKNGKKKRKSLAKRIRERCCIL
Sequence of UniProt Q86U06 (Q86U06 whole entry, looked up): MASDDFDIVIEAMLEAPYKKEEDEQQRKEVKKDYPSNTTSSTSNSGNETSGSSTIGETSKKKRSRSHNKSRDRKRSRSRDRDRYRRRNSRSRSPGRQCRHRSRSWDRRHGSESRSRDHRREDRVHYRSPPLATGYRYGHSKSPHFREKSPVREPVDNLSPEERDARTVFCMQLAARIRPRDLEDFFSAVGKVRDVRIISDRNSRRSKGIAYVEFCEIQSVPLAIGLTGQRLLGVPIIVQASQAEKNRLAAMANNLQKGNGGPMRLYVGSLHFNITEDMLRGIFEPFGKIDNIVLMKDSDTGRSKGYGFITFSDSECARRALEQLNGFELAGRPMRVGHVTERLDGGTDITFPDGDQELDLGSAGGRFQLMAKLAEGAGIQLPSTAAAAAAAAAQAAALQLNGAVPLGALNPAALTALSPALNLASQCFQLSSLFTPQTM
Sequence of UniProt P55735 (P55735 whole entry, looked up): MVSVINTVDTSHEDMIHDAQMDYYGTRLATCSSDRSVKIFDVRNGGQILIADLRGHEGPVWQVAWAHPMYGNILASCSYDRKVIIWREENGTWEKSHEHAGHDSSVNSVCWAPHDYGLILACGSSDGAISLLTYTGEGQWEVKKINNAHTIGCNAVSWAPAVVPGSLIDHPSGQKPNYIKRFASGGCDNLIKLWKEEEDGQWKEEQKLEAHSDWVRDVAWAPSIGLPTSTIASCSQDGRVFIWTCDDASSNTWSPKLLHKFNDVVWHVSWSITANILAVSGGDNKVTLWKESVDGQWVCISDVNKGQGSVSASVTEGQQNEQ
Sequence of UniProt Q8NC42 (Q8NC42 whole entry, looked up): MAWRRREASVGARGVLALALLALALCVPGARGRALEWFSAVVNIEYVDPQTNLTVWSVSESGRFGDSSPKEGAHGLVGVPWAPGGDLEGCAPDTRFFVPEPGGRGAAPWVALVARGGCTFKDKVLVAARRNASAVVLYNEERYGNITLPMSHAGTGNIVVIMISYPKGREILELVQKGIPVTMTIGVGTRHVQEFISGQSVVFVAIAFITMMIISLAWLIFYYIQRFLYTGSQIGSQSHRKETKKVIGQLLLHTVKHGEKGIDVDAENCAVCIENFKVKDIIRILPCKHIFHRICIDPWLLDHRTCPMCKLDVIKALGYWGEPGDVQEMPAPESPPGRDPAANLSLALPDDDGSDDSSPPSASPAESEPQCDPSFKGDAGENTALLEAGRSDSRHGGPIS
Sequence of UniProt P38159 (P38159 whole entry, looked up): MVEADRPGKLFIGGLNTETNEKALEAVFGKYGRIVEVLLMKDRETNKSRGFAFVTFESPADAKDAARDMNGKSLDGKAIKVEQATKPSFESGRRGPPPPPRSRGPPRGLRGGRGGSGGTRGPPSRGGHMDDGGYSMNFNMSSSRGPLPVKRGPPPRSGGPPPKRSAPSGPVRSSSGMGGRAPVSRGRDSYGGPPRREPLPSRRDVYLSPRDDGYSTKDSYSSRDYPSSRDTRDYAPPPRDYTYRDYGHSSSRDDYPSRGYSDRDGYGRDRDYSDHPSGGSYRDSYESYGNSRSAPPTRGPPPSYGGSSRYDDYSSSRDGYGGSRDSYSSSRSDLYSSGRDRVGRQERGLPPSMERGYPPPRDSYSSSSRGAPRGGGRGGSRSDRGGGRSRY
Sequence of UniProt Q8IYW5 (Q8IYW5 whole entry, looked up): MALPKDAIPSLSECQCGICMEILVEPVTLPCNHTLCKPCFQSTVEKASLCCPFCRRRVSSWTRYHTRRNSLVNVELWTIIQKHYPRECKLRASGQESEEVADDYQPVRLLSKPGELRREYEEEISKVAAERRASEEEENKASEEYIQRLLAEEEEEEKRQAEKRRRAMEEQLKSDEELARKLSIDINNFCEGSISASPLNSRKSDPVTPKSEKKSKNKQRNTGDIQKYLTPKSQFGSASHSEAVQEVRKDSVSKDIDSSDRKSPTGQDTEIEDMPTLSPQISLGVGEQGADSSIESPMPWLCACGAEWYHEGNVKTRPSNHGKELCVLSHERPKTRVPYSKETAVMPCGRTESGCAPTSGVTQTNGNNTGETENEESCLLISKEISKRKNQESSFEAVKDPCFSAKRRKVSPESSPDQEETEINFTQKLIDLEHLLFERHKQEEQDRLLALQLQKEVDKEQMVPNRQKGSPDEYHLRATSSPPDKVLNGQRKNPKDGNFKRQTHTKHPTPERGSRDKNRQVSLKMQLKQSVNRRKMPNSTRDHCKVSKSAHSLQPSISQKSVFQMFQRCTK
Sequence of UniProt Q5TBB1 (Q5TBB1 whole entry, looked up): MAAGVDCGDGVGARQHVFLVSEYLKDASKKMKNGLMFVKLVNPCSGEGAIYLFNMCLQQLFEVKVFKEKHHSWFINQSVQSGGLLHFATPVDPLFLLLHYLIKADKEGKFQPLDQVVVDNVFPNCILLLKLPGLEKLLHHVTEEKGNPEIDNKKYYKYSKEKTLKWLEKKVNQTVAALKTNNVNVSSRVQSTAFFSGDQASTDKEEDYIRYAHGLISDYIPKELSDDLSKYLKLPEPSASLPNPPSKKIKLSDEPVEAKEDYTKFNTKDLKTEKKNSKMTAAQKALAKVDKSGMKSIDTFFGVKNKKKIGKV
Sequence of UniProt P35250 (P35250 whole entry, looked up): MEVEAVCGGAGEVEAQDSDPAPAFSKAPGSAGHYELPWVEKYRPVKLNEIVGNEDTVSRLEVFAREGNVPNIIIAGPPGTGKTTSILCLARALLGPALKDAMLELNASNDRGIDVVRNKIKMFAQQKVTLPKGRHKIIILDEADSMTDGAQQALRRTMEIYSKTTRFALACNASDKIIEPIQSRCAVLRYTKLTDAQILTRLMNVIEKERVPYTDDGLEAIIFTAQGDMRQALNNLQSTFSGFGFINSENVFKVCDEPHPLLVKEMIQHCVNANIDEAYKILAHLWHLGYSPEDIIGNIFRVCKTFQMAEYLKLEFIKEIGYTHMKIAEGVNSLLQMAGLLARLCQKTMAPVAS
Sequence of UniProt Q9H974 (Q9H974 whole entry, looked up): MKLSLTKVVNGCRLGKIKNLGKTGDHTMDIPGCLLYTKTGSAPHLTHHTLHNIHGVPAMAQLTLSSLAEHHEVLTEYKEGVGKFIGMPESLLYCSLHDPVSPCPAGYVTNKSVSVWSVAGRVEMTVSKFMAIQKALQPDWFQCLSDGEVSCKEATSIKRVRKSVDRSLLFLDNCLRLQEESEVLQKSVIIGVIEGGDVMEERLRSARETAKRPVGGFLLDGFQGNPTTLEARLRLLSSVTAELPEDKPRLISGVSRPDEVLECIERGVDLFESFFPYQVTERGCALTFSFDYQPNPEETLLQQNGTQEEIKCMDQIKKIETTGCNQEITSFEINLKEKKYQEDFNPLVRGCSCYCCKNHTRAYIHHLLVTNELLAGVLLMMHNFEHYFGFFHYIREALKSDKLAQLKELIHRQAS
Sequence of UniProt Q8NC44 (Q8NC44 whole entry, looked up): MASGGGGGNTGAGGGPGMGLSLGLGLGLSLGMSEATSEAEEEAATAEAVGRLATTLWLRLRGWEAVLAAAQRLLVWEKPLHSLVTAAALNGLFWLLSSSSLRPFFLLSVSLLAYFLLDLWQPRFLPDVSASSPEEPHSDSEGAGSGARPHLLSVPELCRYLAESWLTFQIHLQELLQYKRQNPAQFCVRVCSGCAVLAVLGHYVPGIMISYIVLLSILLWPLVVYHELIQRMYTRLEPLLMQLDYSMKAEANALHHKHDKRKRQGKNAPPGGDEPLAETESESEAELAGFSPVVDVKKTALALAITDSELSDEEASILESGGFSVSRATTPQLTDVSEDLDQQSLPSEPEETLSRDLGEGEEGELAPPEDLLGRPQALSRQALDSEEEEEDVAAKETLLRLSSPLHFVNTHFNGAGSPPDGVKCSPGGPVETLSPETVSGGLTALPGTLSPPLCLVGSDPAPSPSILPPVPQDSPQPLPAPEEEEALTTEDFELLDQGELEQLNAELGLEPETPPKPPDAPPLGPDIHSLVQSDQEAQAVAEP
Sequence of UniProt O75446 (O75446 whole entry, looked up): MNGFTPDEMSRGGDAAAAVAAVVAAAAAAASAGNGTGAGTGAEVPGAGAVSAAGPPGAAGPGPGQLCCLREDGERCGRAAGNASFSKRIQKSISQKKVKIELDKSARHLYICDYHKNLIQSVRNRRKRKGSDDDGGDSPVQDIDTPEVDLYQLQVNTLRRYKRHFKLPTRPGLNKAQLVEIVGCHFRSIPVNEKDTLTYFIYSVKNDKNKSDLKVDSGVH
Sequence of UniProt Q00765 (Q00765 whole entry, looked up): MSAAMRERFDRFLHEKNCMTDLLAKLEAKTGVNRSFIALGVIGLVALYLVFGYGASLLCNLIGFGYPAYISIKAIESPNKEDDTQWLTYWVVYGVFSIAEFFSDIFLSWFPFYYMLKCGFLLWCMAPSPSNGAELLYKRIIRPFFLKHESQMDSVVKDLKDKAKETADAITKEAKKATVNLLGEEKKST
Sequence of UniProt Q9BVS4 (Q9BVS4 whole entry, looked up): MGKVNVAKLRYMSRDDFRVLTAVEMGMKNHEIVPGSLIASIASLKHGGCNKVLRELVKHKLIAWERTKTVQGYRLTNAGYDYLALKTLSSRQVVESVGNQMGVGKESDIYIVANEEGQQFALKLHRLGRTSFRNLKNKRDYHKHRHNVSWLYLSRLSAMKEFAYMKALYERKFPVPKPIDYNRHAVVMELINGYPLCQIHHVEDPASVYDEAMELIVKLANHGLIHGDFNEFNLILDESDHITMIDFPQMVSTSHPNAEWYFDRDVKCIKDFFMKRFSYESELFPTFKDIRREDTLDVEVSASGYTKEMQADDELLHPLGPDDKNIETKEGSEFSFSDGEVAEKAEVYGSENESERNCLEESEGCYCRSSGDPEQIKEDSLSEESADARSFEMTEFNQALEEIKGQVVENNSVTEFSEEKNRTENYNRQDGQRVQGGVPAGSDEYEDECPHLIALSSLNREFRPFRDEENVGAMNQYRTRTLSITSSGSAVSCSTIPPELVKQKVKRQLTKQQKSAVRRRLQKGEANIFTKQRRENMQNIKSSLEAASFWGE

Row | Target | log2 fold change
1 | RPS26P11 (UniProt Q5JNZ5) | -0.484 (active)
2 | RBM23 isoform 2 (UniProt Q86U06) | 0.044
3 | RBMX (UniProt P38159) | 0.011
4 | RNASEH2B (UniProt Q5TBB1) | 0.126
5 | RNF168 (UniProt Q8IYW5) | -0.015
6 | RALA (UniProt P11233) | -0.3 (active)
7 | RPS4X (UniProt P62701) | 0.209
8 | RETREG2 (UniProt Q8NC44) | -0.052
9 | SEC13 isoform 3 (UniProt P55735) | 0.417 (active)
10 | RNF149 (UniProt Q8NC42) | -0.039

compound: C[C@H](Nc1ncnc2nc[nH]c12)c1cc2cccc(Cl)c2c(=O)n1-c1ccccc1 [duvelisib]; experiment: as above
Outline: as §1

Row | Target | log2 fold change
11 | RDH10 (UniProt Q8IZV5) | 0.022
12 | RPTOR (UniProt Q8N122) | -0.024
13 | SASS6 (UniProt Q6UVJ0) | -0.018
14 | RBBP7 isoform 2 (UniProt Q16576) | 0.025
15 | RAB21 (UniProt Q9UL25) | -0.087
16 | RBSN (UniProt Q9H1K0) | 0.093
17 | RECQL5 (UniProt O94762) | 0.029
18 | SAP30 (UniProt O75446) | 0.004
19 | R3HCC1 (UniProt Q9Y3T6) | 0
20 | RPL31 (UniProt P62899) | 0.004
21 | S100A11 (UniProt P31949) | 0.052
22 | RFC2 (UniProt P35250) | 0.025
23 | RPL27 (UniProt P61353) | 0.012
24 | RXRB isoform 3 (UniProt P28702) | -0.051
25 | RIC1 (UniProt Q4ADV7) | -0.048
26 | RAPGEF2, A0A2R8YGD3 | 0.018

Row | Target | log2 fold change
27 | REEP5 (UniProt Q00765) | 0.01
28 | QTRT2 isoform 4 (UniProt Q9H974) | -0.008
29 | RAP1GAP isoform 4 (UniProt P47736) | -0.032
30 | REXO4 (UniProt Q9GZR2) | -0.003
31 | RIOK2 (UniProt Q9BVS4) | 0.016
32 | RNF17 (UniProt Q9BXT8) | -0.071
33 | SCCPDH (UniProt Q8NBX0) | 0.195
34 | RPS26P11 (UniProt Q5JNZ5) | 0.076
35 | RBM23 isoform 2 (UniProt Q86U06) | -0.008
36 | RBMX (UniProt P38159) | 0.033
37 | RNASEH2B (UniProt Q5TBB1) | 0.03
38 | RNF168 (UniProt Q8IYW5) | 0.037
39 | RALA (UniProt P11233) | 0
40 | RPS4X (UniProt P62701) | 0.012
41 | SEC13 isoform 3 (UniProt P55735) | 0.02
42 | RNF149 (UniProt Q8NC42) | -0.025

compound: Cc1cc(Nc2cc(CN3CCOCC3)c3nc(C)c(Cc4ccc(Cl)cc4F)n3n2)n[nH]1 [gandotinib]; experiment: as above
Outline: as §1

Row | Target | log2 fold change
43 | RDH10 (UniProt Q8IZV5) | 0.055
44 | RPTOR (UniProt Q8N122) | -0.097
45 | SASS6 (UniProt Q6UVJ0) | -0.076
46 | RBBP7 isoform 2 (UniProt Q16576) | 0.019
47 | RAB21 (UniProt Q9UL25) | -0.112
48 | RBSN (UniProt Q9H1K0) | 0.019
49 | RECQL5 (UniProt O94762) | -0.15
50 | SAP30 (UniProt O75446) | -0.036
51 | R3HCC1 (UniProt Q9Y3T6) | 0.089
52 | RPL31 (UniProt P62899) | 0.005
53 | S100A11 (UniProt P31949) | -0.042
54 | RFC2 (UniProt P35250) | -0.007
55 | RPL27 (UniProt P61353) | -0.098
56 | RXRB isoform 3 (UniProt P28702) | -0.074
57 | RIC1 (UniProt Q4ADV7) | -0.092
58 | RAPGEF2, A0A2R8YGD3 | 0.038
59 | REEP5 (UniProt Q00765) | 0.061

Row | Target | log2 fold change
60 | QTRT2 isoform 4 (UniProt Q9H974) | 0.185
61 | RAP1GAP isoform 4 (UniProt P47736) | -0.044
62 | REXO4 (UniProt Q9GZR2) | -0.169
63 | RIOK2 (UniProt Q9BVS4) | 0.829 (active)
64 | RNF17 (UniProt Q9BXT8) | 0.028
65 | SCCPDH (UniProt Q8NBX0) | 0.869 (active)
66 | RPS26P11 (UniProt Q5JNZ5) | 0.147
67 | RBM23 isoform 2 (UniProt Q86U06) | 0.272
68 | RBMX (UniProt P38159) | -0.003
69 | RNASEH2B (UniProt Q5TBB1) | -0.126
70 | RNF168 (UniProt Q8IYW5) | 0.002
71 | RALA (UniProt P11233) | 0.158
72 | RPS4X (UniProt P62701) | -0.038
73 | RETREG2 (UniProt Q8NC44) | -0.052
74 | SEC13 isoform 3 (UniProt P55735) | -0.076
75 | RNF149 (UniProt Q8NC42) | -0.026
